The text below walks through data of PubChem BioAssay AID602123 (The Scripps Research Institute Molecular Screening Center, 2011).

Hit rate of the full screen: of about 360,000 compounds, about 1,500 (0.42%) were called active. For the sample, actives were picked, then their nearest neighbours and some compounds at random. Unmarked numbers belong to inactive results. Rule as the data show it: active = inhibition above about 13% (passing the limit was not always enough); inactive = the rest.

In this assay the target is Lon protease (Escherichia coli (strain K12)) (UniProt P0A9M0). Briefly: E. coli eLon protease inhibition – biochemical, fluorescence polarization, primary screen (AID 602123).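 Also: 0% = enzyme with probe and DMSO and 100% = no enzyme.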 The settings on record: purified E. coli Lon protease, at 7.94 µM, hits give high values.
Chain of Lon protease (Escherichia coli (strain K12)) (P0A9M0 whole entry, looked up): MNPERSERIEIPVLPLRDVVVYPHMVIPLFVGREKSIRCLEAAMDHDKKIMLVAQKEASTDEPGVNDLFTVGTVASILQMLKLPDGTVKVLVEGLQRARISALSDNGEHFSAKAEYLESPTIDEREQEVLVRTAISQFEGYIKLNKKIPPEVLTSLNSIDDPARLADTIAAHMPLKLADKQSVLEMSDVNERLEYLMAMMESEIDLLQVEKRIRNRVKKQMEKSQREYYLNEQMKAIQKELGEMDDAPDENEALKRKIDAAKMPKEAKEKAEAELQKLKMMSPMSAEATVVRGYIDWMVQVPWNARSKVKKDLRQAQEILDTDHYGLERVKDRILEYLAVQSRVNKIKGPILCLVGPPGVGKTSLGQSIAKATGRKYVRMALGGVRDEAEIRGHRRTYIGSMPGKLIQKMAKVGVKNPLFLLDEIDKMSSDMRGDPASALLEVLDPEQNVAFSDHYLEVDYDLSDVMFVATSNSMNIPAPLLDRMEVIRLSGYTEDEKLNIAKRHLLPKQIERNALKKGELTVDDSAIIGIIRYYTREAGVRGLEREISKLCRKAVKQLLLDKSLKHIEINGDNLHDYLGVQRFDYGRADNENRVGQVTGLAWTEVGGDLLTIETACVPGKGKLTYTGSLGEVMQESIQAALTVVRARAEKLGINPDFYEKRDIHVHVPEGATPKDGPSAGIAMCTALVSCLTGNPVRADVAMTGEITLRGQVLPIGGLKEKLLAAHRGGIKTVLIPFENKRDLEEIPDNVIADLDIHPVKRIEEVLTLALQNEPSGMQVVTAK
Turning to `C/C(=N/NC(=O)CSc1ccccn1)c1ccc([N+](=O)[O-])cc1`, the inhibition is -0.59%.

`O=S(=O)(NCc1ccccn1)c1ccc(Br)s1`: the inhibition was -5.95%.

On to `COC(=O)c1ccccc1N=NNc1ccc([N+](=O)[O-])cc1`, for which the inhibition was -9.1%.

For `CC(C)Oc1ccc(/C=N/NC(=O)c2nnn(-c3nonc3N)c2CN(C)C2CCCCC2)cc1`, the inhibition is 1.38%.

Regarding `COc1ccc(C(=O)NCc2nnc(SCC(=O)NC3=NCCS3)n2C)cc1`, the inhibition is 1.04%.

As to `COc1ccc(C2C3=C(OC(C)=O)c4ccccc4C3=Nc3c2c(=O)n(C)c(=O)n3C)cc1` (configuration not stated), the inhibition is -3.27%.

In the case of `COc1ccc(-c2nc(CS(=O)CC(=O)NCc3ccccn3)c(C)o2)cc1` (configuration not stated), the inhibition is 21.2% (active).

With `CCCSc1ccc([C@H]2N[C@@](Cc3ccccc3)(C(=O)OC)[C@H]3C(=O)N(C)C(=O)[C@@H]23)cc1`, the inhibition was 22.2% (active).

On to `Cc1ccc(CCNC(=O)c2ccc3nc4ccccc4c(=O)n3c2)cc1`, for which the inhibition was 4.65%.

On to `O=C(NCc1ccco1)c1cnn2c(C(F)(F)F)cc(-c3ccco3)nc12`, for which the inhibition was -0.62%.

For `CCCn1c(SCC(=O)Nc2c(C)cccc2C)nnc1C(C)C`, the inhibition was 14.6% (active).

With `Cc1cc(C(=O)OCC(=O)Nc2ccccc2Cl)c(C)o1`, the inhibition was -2.91%.

Turning to `CCCCCCSc1nsc(N)n1`, the inhibition is -2.31%.

For the compound `O=C(COC(=O)c1cccc(Br)c1)Nc1cccc2c1C(=O)c1ccccc1C2=O`, the inhibition is -3.73%.

Regarding `CN(C)c1ccc(Nc2c3c4c(cccc4n(C)c2=O)C(=O)c2ccccc2-3)cc1`, the inhibition was 48.2% (active).

Regarding `CC1CC(=S)Nc2ccccc2N1Cc1ccccc1` (configuration not stated), the inhibition was 6.5%.

With `CC1=NN(C(=O)CCCc2ccccc2)C(O)(C(F)(F)F)C1` (configuration not stated), the inhibition was -1.58%.

In the case of `CCN1C(=O)[C@H]2[C@@H](c3ccc(-c4ccc(OC)cc4)cc3)N[C@@](Cc3ccccc3)(C(=O)OC)[C@H]2C1=O`, the inhibition is -4.73%.

For `O=C(CCS(=O)(=O)c1ccccc1)NC1CCCC1`, the inhibition is 0.44%.

For `O=C(CSc1n[nH]c(-c2cccs2)n1)N1CCCCC1`, the inhibition was 0.33%.

Consider `CCN1CCN(CC(=O)c2cc(OC)c(OC)c(OC)c2)CC1`, for which the inhibition was 7.78%.

On to `O=C(O)Cc1ccc(NC(=O)C2CCCCC2C(=O)O)cc1` (configuration not stated), for which the inhibition was -2.29%.

With `CC#CC[N+](C)(C)CCCCCC`, the inhibition was 11.3%.

Take `COc1cc2cc(CN(CCN3CCCC3)C(=O)Nc3ccccc3Cl)c(=O)[nH]c2cc1OC`: the inhibition is -12.8%.

For `O=C(c1cccc(Br)c1)N1CCN(C2=NS(=O)(=O)c3ccccc32)CC1`, the inhibition was -1.34%.

With `Nc1ccc2nc3c(=O)[nH]c(=S)[nH]c3nc2c1`, the inhibition was 182% (active).

In the case of `COc1ccc(C(=O)NCC(c2ccco2)N2CCc3ccccc32)cc1OC` (configuration not stated), the inhibition is 4.85%.

For the compound `CC1(C)C(c2cccs2)=[N+]([O-])C2(CCCCC2=O)N1O` (configuration not stated), the inhibition is -3.06%.

Take `CCc1cc(=O)oc2cc(C)cc(OCC(=O)N3CCC[C@@H]3C(=O)O)c12`: the inhibition was 3.5%.

Take `COc1ccc(C)cc1NC(=O)CCS(=O)(=O)c1cccc2nonc12`: the inhibition is -0.09%.

Take `COc1ccc(CC(=O)NCc2nnc(SCC(=O)Nc3nccs3)n2C)cc1`: the inhibition is -1.92%.

As for `O=C(CNC(=O)c1ccccc1F)OCC(=O)c1c[nH]c2ccccc12`, the inhibition was -11.7%.

For the compound `Cc1ccc2nc3c(cc(C(=O)NCCc4ccccc4)c(=N)n3CC3CCCO3)c(=O)n2c1` (configuration not stated), the inhibition was 18.8% (active).

`O=S(=O)(/N=C(/Nc1ccccc1)c1ccccc1)c1cccs1`: the inhibition was 5.92%.

Regarding `CN1c2ccc(C=O)c3c(C=O)ccc(c23)N(C)C1(C)C`, the inhibition is 117% (active).

Consider `c1ccc(Cc2c(-c3ccco3)nc3c4ccccc4ccn23)cc1`, for which the inhibition is -7.97%.

Consider `COC(=O)C1=C(C(=O)c2ccc(C)cc2)C(c2ccccc2)n2nnnc2N1` (configuration not stated), for which the inhibition was -7.42%.

`CC(=O)Nc1ccc(NC(=S)NC(=O)c2ccc([N+](=O)[O-])c(C)c2)cc1`: the inhibition was -3.89%.

On to `Cc1cccn2c(CNCC(C)Oc3cccnc3)c(C(=O)N3CCOCC3)nc12` (configuration not stated), for which the inhibition is -6.22%.

Consider `COC(=O)CSc1ccc2nnc(CCNS(=O)(=O)c3ccc(C)cc3)n2n1`, for which the inhibition is -1.61%.

Turning to `CC/C(C)=N/Nc1nc2sc3c(c2c(=O)[nH]1)CC(C)(C)OC3`, the inhibition is 20.9% (active).

Take `COc1ccccc1C(=O)NCCC(=O)NC(C)CCc1ccccc1` (configuration not stated): the inhibition was 2.26%.

Turning to `COCCn1c(N)c(NCc2ccccc2)c(=O)[nH]c1=O`, the inhibition is 31.1% (active).

For `Cc1cc(Br)ccc1NC(=O)CN(C)C(=O)CN1C(=O)NC2(CCCC2)C1=O`, the inhibition was -8.08%.

Consider `Cc1cc(OCCN2CCCC2)cc(C(C)C)c1`, for which the inhibition was 3.29%.

For the compound `OCCC1CN(Cc2cccc(O)c2)CCN1CCc1ccccc1` (configuration not stated), the inhibition is -2.49%.

With `CSc1ncccc1C(=O)Nc1nc2ccc(F)cc2s1`, the inhibition was 7.17%.

For the compound `O=S(=O)([N-]c1nc2ccccc2nc1-[n+]1ccc(Cc2ccccc2)cc1)c1ccc(Br)s1`, the inhibition is 51.7% (active).

Regarding `CCOc1ccc(NC(=O)C2CCN(C(=O)N3CCOc4ccccc43)CC2)cc1`, the inhibition is -11.2%.

In the case of `Cc1cc(NS(=O)(=O)c2ccc(NC(=S)NC(=O)c3ccc(F)cc3Cl)cc2)no1`, the inhibition is 2.44%.

Regarding `Cc1ccc(-c2nc3c(C)cc(Br)cn3c2Cc2ccccc2)cc1`, the inhibition is -0.26%.

For the compound `COc1ccc(S(=O)(=O)N2CCOCC2)cc1NC(=O)Cc1c(F)cccc1Cl`, the inhibition was 20.4% (active).

For `N#Cc1c(N)nc2c3c(sc(=N)c2c1N)NC(=O)CC3c1ccccc1Cl` (configuration not stated), the inhibition was -13.5%.

As for `O=C(CN1CCN(S(=O)(=O)c2cccc(Cl)c2)CC1)N1CCCCC1`, the inhibition was -0.39%.

With `COc1ccc(-c2ocnc2C(=O)Nc2ccc3c(c2)CCC3)cc1`, the inhibition was 11.4%.

In the case of `CC(C)(O)C1=C[N+](=O)CC=C1`, the inhibition was -1.32%.

For `O=C(N/N=C1\CCSC1)c1cc(Cl)ccc1O`, the inhibition was -2.2%.

Turning to `CC(=O)CC[C@@H](C)O[C@@H]1OC(C)[C@H](O)CC1O` (some centres not stated), the inhibition is 1.06%.

Consider `COc1ccc(N2CCN(S(=O)(=O)CCNC(=O)C34CC5CC(CC(C5)C3)C4)CC2)cc1`, for which the inhibition was -6.65%.

In the case of `Cc1cc(Br)cn2c(Cc3cccc(F)c3)c(-c3cccc(Br)c3)nc12`, the inhibition is -1.91%.

Take `CN(C)c1ccc(C2N(C)C(=O)c3ccccc3N2C)cc1` (configuration not stated): the inhibition was -1.4%.

On to `CC1=NN(C(=O)CCc2ccccc2O)C(O)(C(F)(F)F)C1` (configuration not stated), for which the inhibition was 18.2% (active).

`c1ccc(CSc2nnc(-c3ccco3)c(-c3ccco3)n2)cc1`: the inhibition was 86.1% (active).

`CC(NC(=S)Nc1ccc(S(N)(=O)=O)cc1)c1ccc2c(c1)OCO2` (configuration not stated): the inhibition is 4.89%.

Turning to `NC(=O)c1nnsc1-c1ccc(-c2snnc2C(N)=O)cc1`, the inhibition was 1.17%.

`CCn1c(CNC(=O)c2cc(OC)c(OC)c(OC)c2)cc2cc(C)ccc21`: the inhibition was -10.1%.

On to `N#Cc1ccccc1Sc1ccccc1C(=O)OCC(=O)NC1CCCCC1`, for which the inhibition is -2.35%.

Turning to `Cc1cccc(C)c1N1CCN(S(=O)(=O)N2CCCCC2)CC1`, the inhibition was 2.21%.

Turning to `CSc1ccccc1NC(=O)Cc1ccc(Br)cc1`, the inhibition is 3.49%.

Consider `O=C(CCCn1c(=O)c2sccc2n(CC(=O)NCC2CCCO2)c1=O)NCc1ccco1` (configuration not stated), for which the inhibition is -1.12%.

As to `CCn1c(CC(=O)Nc2ccc(C)cc2)nnc1SCC(=O)Nc1nc(C)cs1`, the inhibition is 0.33%.

Take `CC(=O)NC(=S)Nc1ccc(NC(=S)NC(=O)c2ccc([N+](=O)[O-])cc2)cc1`: the inhibition was 21.3% (active).

As to `Cn1nc(C(F)(F)F)c2cc(NC(=O)OCC(C)(C)C)sc21`, the inhibition is -3.72%.

For `CCCC(O)(CCC)C(=O)NN(C(=O)CCl)c1cccc(C)c1`, the inhibition was 12.8% (active).

As to `COc1ccc(N(CC(=O)NC2CCCC2)C(=O)CS(=O)CC(=O)Nc2ccc3c(c2)OCO3)cc1` (configuration not stated), the inhibition is 0.46%.

Consider `Cc1ccc(S(=O)(=O)N2CCC(C(=O)OCC(=O)N(C)c3ccccc3)CC2)cc1C`, for which the inhibition is -4.62%.

With `Cc1cc(C)n(Cc2cnc(N3CCOCC3)s2)n1`, the inhibition is -9.37%.

In the case of `CCCCn1c(=S)[nH]c2cc(S(=O)(=O)N3CCCCC3)ccc21`, the inhibition is -10.8%.

For `COc1ccccc1Oc1ccc(N2CC(C(=O)OCC(=O)c3ccc(F)cc3)CC2=O)cc1` (configuration not stated), the inhibition was 2.52%.

Turning to `CCOC(=O)[C@]12CCCC=C1N(Cc1ccc3c(c1)OCO3)C(=O)[C@H](CC(=O)NCc1cccs1)C2`, the inhibition is 5.92%.

For `O=C(CN1CCCSc2ccccc21)N1CCN(S(=O)(=O)c2cccc(F)c2)CC1`, the inhibition is 19.9% (active).

Take `CC(C)N(C(=O)COC(=O)c1ccccc1C(=O)N1CCN(c2ccc(F)cc2)CC1)C(C)C`: the inhibition is -12.1%.

As for `O=S(=O)(N1CCOCC1)N1CCN(c2ccccc2F)CC1`, the inhibition was 3.92%.

For the compound `COc1ccc(Nc2nc(-c3cccnc3)nc3ccccc23)cn1`, the inhibition was 51.2% (active).

Consider `Cc1cc(Br)ccc1NC(=O)CCCOc1cc(=O)n(C)c2ccccc12`, for which the inhibition is -8.57%.

Regarding `CC1(C)OC(=O)C(=CNC(CO)C(=O)O)C(=O)O1` (configuration not stated), the inhibition was 17.8% (active).

With `Cc1nn(CC(=O)Nc2ccc(C#N)cc2)c(C)c1[N+](=O)[O-]`, the inhibition is -15.5%.

Consider `CCCc1cc(=O)[nH]c(SCC(=O)N2CCN(S(=O)(=O)c3ccc(C)cc3C)CC2)n1`, for which the inhibition was 22.9% (active).

Regarding `Cc1ccc(C=O)c([B-](F)(F)F)c1`, the inhibition is -1.79%.

With `O=C1c2ccccc2C(=O)c2c1cccc2N1CCN(Cc2ccccc2)CC1`, the inhibition is 5.59%.

On to `COC(=O)c1sccc1-n1cccc1C(=O)C(=O)N1CCCCC1`, for which the inhibition is -3.71%.

Regarding `Cc1ccn(C(CC(=O)c2ccc(Br)cc2)C(=O)O)n1` (configuration not stated), the inhibition was 5.2%.
